Data published in the supplement of paper PMC4954754.
± gives the uncertainty stated by the source.

System: HEK293T-Rex XBP1-RLuc
Assay: XBP1-RLuc splicing reporter activation, triplicate, relative to 500 nM thapsigargin (% of thapsigargin); higher = stronger IRE1/XBP1s reporter activation
Conditions: 6.8 µM; 18 h; screen: confirmation
Experimental: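 HEK293T-Rex cells stably expressing the ERSE-firefly luciferase (BiP promoter, ATF6-preferring) or XBP1-splicing Renilla luciferase (IRE1/XBP1s) reporter, 1536-well plates, compound at 6.8 µM for 18 hr at 37 °C; luminescence read […] and expressed as % activation = 100*(compound - median DMSO)/(median 500 nM thapsigargin - median DMSO). Primary screen was single-pass; confirmation screen in triplicate (mean ± SD).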

Row | Compound | XBP1-RLuc splicing reporter activation
1 | COc1c(O)cc2oc(-c3ccc(O)c(O)c3)cc(=O)c2c1O | 53.7 ± 3.8
2 | CN(C)c1ccc(/C=N/NC(=O)c2cccc(Br)c2)cc1 | 1.93 ± 3.2
3 | N#C/C(=C/c1ccc(O)c(O)c1)c1nc2ccccc2[nH]1 | 10.3 ± 0.38
4 | O=c1/c(=C/c2ccc(O)c(O)c2)sc2nc3ccccc3n12 | 6.32 ± 0.52
5 | CCCNC(=O)c1ccc2nc(-c3ccc4[nH]ccc4c3)sc2c1 | -0.994 ± 0.65
6 | O=C(N/N=C/c1ccc(O)c(O)c1)c1cccc(Cl)c1 | 6.18 ± 0.63
7 | O=C1N/C(=C/c2ccc(O)cc2)C(=O)N1Cc1ccc(Br)cc1 | 33.3 ± 4.9
8 | Cc1cc(C)nc(/N=C(\N)Nc2ccc(OCc3ccc(Cl)cc3)cc2)n1 | 81.2 ± 5.9
9 | Cc1ccc(C(=O)Nc2ccccc2N)cc1 | 14.1 ± 1.3
10 | O=C(/C=C/c1ccccc1)Nc1ccc(Br)cn1 | 0.069 ± 1.1
11 | CN(C)c1ccc(/C=C/C(=O)NC(=O)c2ccccc2OC(=O)c2ccccc2)cc1 | 0.481 ± 0.46
12 | O=C1N/C(=C/c2ccc(O)cc2)C(=O)N1c1ccccc1 | 49 ± 4.5
13 | Cc1ccc(O)c(NC(=O)c2cc(-c3ccco3)on2)c1 | 19 ± 4.5
14 | O=[N+]([O-])c1ccc(/C=C/c2ccc(O)cc2)cc1 | 19.2 ± 1.3
15 | Cc1cc2nc(-c3ccc(SCC#N)nc3)[nH]c2cc1C | 2.7 ± 0.91
16 | COc1ccc(/C=N/c2sc3c(c2C(N)=O)CCCC3)cc1 | 2.45 ± 0.41
17 | Cn1cccc1/C=C1/SC(=Nc2ccccc2)NC1=O | 5.98 ± 0.28
18 | O=C(N/N=C/c1cccc(O)c1O)c1ccccc1I | 11.2 ± 0.69
19 | O=C(N/N=C/c1ccc2c(c1)OCO2)c1cccc(F)c1 | 1.67 ± 0.99
20 | CCc1cc2c(=O)c(-c3ccc4c(c3)OCCO4)coc2cc1OC | 12.2 ± 0.77

Row | Compound | XBP1-RLuc splicing reporter activation
21 | Cc1ccc(O)c(NC(=O)c2cc(C(C)C)on2)c1 | 12.7 ± 0.5
22 | Cc1ccn2cc(-c3ccc(O)c(O)c3)nc2c1 | 17.8 ± 5
23 | O=C(N/N=C\c1ccccc1[N+](=O)[O-])c1[nH]nc2c1CCc1ccccc1-2 | 3.05 ± 1.7
24 | C(=N/Nc1nnc2c(n1)[nH]c1ccccc12)/c1c[nH]c2ccccc12 | 9.3 ± 1.4
25 | COc1cn(-c2ccc(F)cc2)nc1C(=O)Nc1ccccc1SC | 15.5 ± 1.8
26 | COC(=O)c1ccc(C(=O)Nc2ccccc2N)cc1 | 9.29 ± 0.17
27 | COc1ccccc1/C=N/Nc1nc(-c2ccccc2)cc(=O)[nH]1 | 7.58 ± 1.9
28 | O=C(/C=C/c1ccco1)Nc1ccccn1 | 0.777 ± 0.52
29 | N#Cc1c(NC(=O)c2cnccn2)sc2c1CCCC2 | 2.98 ± 3.5
30 | C=CCNC(=O)c1cc(-c2ccccc2)on1 | 5.5 ± 0.76
31 | O=[N+]([O-])c1ccccc1N/N=C/c1ccc(O)c(O)c1 | 10.3 ± 1.3
32 | O=C(N/N=C/c1cccc(Cl)c1Cl)c1ccccc1O | 6.36 ± 0.63
33 | COc1ccccc1/C=C/C(=O)Nc1ccc(Cl)cn1 | -1.93 ± 1.5
34 | CN(C)/C=N/C1=C(C#N)C(c2ccc3c(c2)OCO3)c2ccc3ccccc3c2O1 (stereo not given) | 1.3 ± 3.6
35 | Cc1nn(-c2ccc(F)cc2)c2ncc(C(=O)NCc3ccco3)c(Cl)c12 | 110 ± 9.1
36 | O=C(Nc1ccc(O)cc1)c1ccc2ccccc2c1 | 6.41 ± 0.68
37 | O=C(Nc1ccc2c(c1)OCCO2)C(=O)Nc1ccccc1Cl | -0.329 ± 3.7
38 | COc1ccc(-c2csc(N(CC3CCCO3)C(=O)CCl)n2)cc1 (stereo not given) | 2.74 ± 0.89
39 | COc1cccc(C(=O)Nc2nc3ccc(C)cc3s2)c1 | 5.6 ± 0.99
40 | O=C1/C(=C/c2ccc(O)c(O)c2)Oc2cc(O)ccc21 | 12.6 ± 0.23
